Experimental data from paper PMC7862700, “An all-to-all approach to the identification of sequence-specific readers for epigenetic DNA modifications on cytosine”.

Assays:
Assay in all cases: DAPPL (digital affinity profiling via proximity ligation, sequencing); 10 mM Tris-HCl pH 7.5, 50 mM NaCl, 1 mM DTT, 4% glycerol, room temperature, 30 min; GST-TFs on glutathione beads, 16-mer random dsDNA library, 0.1% formaldehyde crosslink after washing; high values mean tight binding
FEV = biological target: T1, FEV (Homo sapiens, UniProt Q99581 1-238); settings: protein: recombinant; tags: N-terminal GST; dsDNA, one strand shown
T1 sequence: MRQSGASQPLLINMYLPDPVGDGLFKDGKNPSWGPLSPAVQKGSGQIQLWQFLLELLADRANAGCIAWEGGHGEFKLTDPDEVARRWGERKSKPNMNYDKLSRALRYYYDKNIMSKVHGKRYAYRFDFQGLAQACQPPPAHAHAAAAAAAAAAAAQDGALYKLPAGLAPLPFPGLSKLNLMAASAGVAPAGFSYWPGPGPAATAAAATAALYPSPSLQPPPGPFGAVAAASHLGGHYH
How it was run: (§1)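 In yeast, human transcription factors were expressed with a GST fusion, then pulled down on glutathione beads and given DNA barcodes. Pooled with a tag-only sample, they were exposed to 200 nmole of a 16-mer random double-stranded DNA library (Tris/NaCl/DTT/glycerol buffer, room temperature, 30 min), washed, crosslinked with 0.1% formaldehyde, proximity-ligated using BsaI/T4 ligase for 1 h at 37 °C, PCR-amplified and read on an Illumina NextSeq500. Each hexamer's frequency of reads for a factor, divided by the matching frequency for the tag-only sample, gives the binding signal.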

ETV5 = ETV5 (Homo sapiens, UniProt P41161 1-510); settings: protein: recombinant; tags: N-terminal GST; dsDNA, one strand shown
Chain of ETV5 (P41161 whole entry): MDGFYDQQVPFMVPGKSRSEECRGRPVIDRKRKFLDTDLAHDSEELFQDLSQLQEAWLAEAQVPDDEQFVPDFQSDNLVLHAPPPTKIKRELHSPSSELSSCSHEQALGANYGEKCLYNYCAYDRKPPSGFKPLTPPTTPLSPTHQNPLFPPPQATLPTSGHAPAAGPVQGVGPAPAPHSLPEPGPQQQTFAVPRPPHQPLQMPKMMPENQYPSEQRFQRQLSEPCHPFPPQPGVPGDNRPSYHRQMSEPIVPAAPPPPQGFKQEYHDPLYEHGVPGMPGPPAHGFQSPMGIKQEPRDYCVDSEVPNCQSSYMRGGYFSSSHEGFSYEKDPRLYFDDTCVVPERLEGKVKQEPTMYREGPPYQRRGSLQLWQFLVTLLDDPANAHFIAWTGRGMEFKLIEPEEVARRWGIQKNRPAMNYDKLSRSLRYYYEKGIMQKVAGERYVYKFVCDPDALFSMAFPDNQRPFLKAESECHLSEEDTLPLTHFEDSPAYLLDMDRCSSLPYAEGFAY
How it was run: as §1

HSF1 = HSF1 (Homo sapiens, UniProt Q00613 1-529); settings: protein: recombinant; tags: N-terminal GST; chain copies: 3; dsDNA, one strand shown
Chain of HSF1 (Q00613 whole entry): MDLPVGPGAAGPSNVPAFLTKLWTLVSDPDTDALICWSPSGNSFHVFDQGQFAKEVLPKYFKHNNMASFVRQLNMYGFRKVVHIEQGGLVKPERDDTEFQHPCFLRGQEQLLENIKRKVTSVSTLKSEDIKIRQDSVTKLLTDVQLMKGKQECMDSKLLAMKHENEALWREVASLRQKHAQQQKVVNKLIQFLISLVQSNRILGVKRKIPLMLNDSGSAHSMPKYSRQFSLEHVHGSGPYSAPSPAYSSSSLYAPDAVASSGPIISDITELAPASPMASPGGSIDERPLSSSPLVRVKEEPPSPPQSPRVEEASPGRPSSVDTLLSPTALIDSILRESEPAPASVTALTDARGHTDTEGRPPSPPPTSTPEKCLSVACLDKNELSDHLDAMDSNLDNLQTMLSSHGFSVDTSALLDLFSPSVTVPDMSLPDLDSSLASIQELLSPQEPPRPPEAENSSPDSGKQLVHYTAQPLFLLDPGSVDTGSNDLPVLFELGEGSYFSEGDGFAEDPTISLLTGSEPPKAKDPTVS
How it was run: as §1

SPIC = biological target: T2, SPIC (Homo sapiens, UniProt Q8N5J4 1-248); settings: protein: recombinant; tags: N-terminal GST; dsDNA, one strand shown
T2 sequence: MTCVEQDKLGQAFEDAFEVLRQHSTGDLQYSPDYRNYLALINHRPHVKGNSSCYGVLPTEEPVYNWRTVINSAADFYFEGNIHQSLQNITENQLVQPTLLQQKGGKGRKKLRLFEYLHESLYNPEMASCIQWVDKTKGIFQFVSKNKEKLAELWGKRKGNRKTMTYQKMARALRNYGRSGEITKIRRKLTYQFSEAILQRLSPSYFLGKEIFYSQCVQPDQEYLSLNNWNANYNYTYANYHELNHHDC
How it was run: as §1

ELF4 = ELF4 (Homo sapiens, UniProt Q99607 1-663); settings: protein: recombinant; tags: N-terminal GST; dsDNA, one strand shown
Chain of ELF4 (Q99607 whole entry): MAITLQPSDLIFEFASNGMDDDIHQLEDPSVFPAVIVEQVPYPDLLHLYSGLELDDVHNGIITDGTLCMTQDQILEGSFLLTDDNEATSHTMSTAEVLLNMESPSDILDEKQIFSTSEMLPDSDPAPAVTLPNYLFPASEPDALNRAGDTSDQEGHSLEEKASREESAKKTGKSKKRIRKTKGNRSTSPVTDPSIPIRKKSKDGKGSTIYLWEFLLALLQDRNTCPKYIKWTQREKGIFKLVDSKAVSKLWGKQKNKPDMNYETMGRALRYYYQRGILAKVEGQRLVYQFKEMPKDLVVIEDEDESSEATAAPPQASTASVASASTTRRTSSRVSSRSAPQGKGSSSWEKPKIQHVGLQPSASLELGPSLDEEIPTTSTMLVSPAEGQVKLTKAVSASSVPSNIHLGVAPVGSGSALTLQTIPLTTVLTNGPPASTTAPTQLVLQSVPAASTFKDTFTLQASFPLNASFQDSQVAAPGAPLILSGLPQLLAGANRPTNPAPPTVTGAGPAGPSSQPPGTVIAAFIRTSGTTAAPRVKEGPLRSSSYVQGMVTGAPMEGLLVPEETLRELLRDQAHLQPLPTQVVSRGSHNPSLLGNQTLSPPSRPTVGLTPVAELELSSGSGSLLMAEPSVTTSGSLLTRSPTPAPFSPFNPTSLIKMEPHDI
How it was run: as §1

ELK4 = biological target: T3, ELK4 (Homo sapiens, UniProt P28324-2 1-405); settings: protein: recombinant; tags: N-terminal GST; dsDNA, one strand shown
T3 sequence: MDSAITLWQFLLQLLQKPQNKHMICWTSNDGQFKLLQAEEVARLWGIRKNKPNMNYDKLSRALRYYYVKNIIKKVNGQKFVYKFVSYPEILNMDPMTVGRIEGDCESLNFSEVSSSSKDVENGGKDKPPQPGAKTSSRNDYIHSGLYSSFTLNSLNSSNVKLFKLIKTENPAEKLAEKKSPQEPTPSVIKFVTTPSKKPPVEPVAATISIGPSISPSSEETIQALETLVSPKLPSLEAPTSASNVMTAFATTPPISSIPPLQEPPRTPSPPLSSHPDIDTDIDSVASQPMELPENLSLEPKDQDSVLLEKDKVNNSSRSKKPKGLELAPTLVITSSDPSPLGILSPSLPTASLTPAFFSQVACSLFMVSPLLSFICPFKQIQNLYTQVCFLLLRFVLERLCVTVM
How it was run: as §1

ETV2 = biological target: T4, ETV2 (Homo sapiens, UniProt O00321 1-342); settings: protein: recombinant; tags: N-terminal GST; dsDNA, one strand shown
T4 sequence: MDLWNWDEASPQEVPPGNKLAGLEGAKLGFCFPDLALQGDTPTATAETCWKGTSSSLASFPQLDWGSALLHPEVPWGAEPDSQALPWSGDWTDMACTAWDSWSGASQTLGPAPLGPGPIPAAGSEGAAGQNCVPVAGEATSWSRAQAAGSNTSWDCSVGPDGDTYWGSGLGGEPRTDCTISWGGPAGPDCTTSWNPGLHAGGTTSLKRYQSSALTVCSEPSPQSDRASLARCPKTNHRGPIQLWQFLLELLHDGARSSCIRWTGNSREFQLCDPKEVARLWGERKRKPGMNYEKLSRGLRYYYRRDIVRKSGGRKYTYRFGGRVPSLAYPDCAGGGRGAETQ
How it was run: as §1

ELF3 = biological target: T5, ELF3 (Homo sapiens, UniProt P78545 1-371); settings: protein: recombinant; tags: N-terminal GST; dsDNA, one strand shown
T5 sequence: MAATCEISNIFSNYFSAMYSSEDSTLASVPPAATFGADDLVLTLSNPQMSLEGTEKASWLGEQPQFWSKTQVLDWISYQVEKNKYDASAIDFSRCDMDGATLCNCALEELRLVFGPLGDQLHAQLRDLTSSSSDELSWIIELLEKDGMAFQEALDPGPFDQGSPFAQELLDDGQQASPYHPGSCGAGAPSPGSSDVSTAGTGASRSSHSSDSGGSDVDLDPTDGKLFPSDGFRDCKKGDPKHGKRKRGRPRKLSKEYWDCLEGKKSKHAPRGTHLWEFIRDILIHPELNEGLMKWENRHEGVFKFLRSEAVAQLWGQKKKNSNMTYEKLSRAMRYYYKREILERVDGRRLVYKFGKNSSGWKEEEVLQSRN
How it was run: as §1

ETV1 = ETV1 (Homo sapiens, UniProt P50549 1-477); settings: protein: recombinant; tags: N-terminal GST; dsDNA, one strand shown
Chain of ETV1 (P50549 whole entry): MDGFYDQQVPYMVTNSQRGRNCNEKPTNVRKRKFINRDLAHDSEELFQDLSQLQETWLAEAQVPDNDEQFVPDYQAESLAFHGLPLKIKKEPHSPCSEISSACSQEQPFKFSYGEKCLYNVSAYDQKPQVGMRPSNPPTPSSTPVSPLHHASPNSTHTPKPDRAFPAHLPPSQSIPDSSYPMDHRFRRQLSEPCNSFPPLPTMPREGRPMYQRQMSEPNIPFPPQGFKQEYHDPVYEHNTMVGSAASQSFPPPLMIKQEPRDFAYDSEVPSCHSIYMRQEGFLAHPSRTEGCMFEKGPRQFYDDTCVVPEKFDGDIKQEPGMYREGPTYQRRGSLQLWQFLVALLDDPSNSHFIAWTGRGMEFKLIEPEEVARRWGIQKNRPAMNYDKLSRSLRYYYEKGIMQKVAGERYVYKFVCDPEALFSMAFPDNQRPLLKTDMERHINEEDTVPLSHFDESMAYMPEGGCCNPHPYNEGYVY
How it was run: as §1

TGGTTC
binding signal (FEV): 1.35 fold enrichment (6-mer frequency, TF over GST control)
binding signal (ETV5): 1.44 fold enrichment (6-mer frequency, TF over GST control)
binding signal (HSF1): 1.27 fold enrichment (6-mer frequency, TF over GST control)
binding signal (SPIC): 1.51 fold enrichment (6-mer frequency, TF over GST control)
binding signal (ELF4): 1.33 fold enrichment (6-mer frequency, TF over GST control)
binding signal (ELK4): 1.36 fold enrichment (6-mer frequency, TF over GST control)
binding signal (ETV2): 1.33 fold enrichment (6-mer frequency, TF over GST control)
binding signal (ELF3): 1.57 fold enrichment (6-mer frequency, TF over GST control)
binding signal (ETV1): 1.38 fold enrichment (6-mer frequency, TF over GST control)
